Results as given in PubChem BioAssay AID1159580 (chemical genetic matrix, 2015).
Out of some 5,500 compounds screened, about 2,000 (36%) were called active. About 18% were inconclusive and are not listed. Rule as the data show it: active = normalized growth mostly below about 0.91 (no sharp cut-off); inconclusive = no clear call, values can overlap the other calls; inactive = mostly above about 0.92. The list shows a part of the results.

Assay: chemical genetic growth profiling, strain panel (AID 1159580);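 also: tested at 20 µM; growth read once vehicle control cultures reached saturation at 30 °C; 1 = growth at the plate median or of vehicle wells; lower values mean less growth of the strain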
Conditions: growth OD

Measured: normalized growth

COc1ccc2ccc(=O)oc2c1CC=C(C)C
inactive: S. cerevisiae deletion strains, locus YJL187C, strain SWE1, stronger effect = lower value 0.937 | S. cerevisiae deletion strains, locus YKL160W, strain elf1, stronger effect = lower value 0.912 | S. cerevisiae deletion strains, locus YLL041C, strain sdh2, stronger effect = lower value 0.945 | S. cerevisiae deletion strains, locus YLR342W, strain FKS1, stronger effect = lower value 0.923 | S. cerevisiae deletion strains, locus YLR384C, strain iki3, stronger effect = lower value 0.957 | S. cerevisiae deletion strains, locus YML016C, strain PPZ1, stronger effect = lower value 0.926 | S. cerevisiae deletion strains, locus YMR231W, strain pep5, stronger effect = lower value 0.935 | S. cerevisiae deletion strains, locus YMR307W, strain GAS1, stronger effect = lower value 0.706 | S. cerevisiae deletion strains, locus YNL209W, strain ssb2, stronger effect = lower value 0.958 | S. cerevisiae deletion strains, locus YNL248C, strain rpa49, stronger effect = lower value 0.971 | S. cerevisiae deletion strains, locus YNL250W, strain rad50, stronger effect = lower value 0.918 | S. cerevisiae deletion strains, locus YOL012C, strain htz1 0.768 | S. cerevisiae deletion strains, locus YOR061W, strain CKA2, stronger effect = lower value 0.929 | S. cerevisiae deletion strains, locus YOR080W, strain dia2, stronger effect = lower value 0.93 | S. cerevisiae deletion strains, locus YOR083W, strain WHI5, stronger effect = lower value 0.895 | S. cerevisiae deletion strains, locus YOR106W, strain vam3, stronger effect = lower value 0.917 | S. cerevisiae deletion strains, locus YPL051W, strain arl3, stronger effect = lower value 0.931 | S. cerevisiae deletion strains, locus YPL106C, strain sse1, stronger effect = lower value 0.917 | S. cerevisiae deletion strains, locus YPL240C, strain hsp82, stronger effect = lower value 0.96 | S. cerevisiae deletion strains, locus YPR141C, strain kar3, stronger effect = lower value 0.937
active: S. cerevisiae deletion strains, locus YJR043C, strain POL32, stronger effect = lower value 0.538 | S. cerevisiae deletion strains, locus YKL009W, strain mrt4, stronger effect = lower value 0.873 | S. cerevisiae deletion strains, locus YKL068W, stronger effect = lower value 0.898 | S. cerevisiae deletion strains, locus YKL085W, strain MDH1 (second series), stronger effect = lower value 0.916 | S. cerevisiae deletion strains, locus YKL085W, strain MDH1, stronger effect = lower value 0.916 | S. cerevisiae deletion strains, locus YKR001C, strain vps1, stronger effect = lower value 0.589 | S. cerevisiae deletion strains, locus YKR026C, strain gcn3, stronger effect = lower value 0.906 | S. cerevisiae deletion strains, locus YKR091W, strain srl3, stronger effect = lower value 0.926 | S. cerevisiae deletion strains, locus YLL001W, strain dnm1, stronger effect = lower value 0.87 | S. cerevisiae deletion strains, locus YLL026W, stronger effect = lower value 0.857 | S. cerevisiae deletion strains, locus YLR027C, strain aat2, stronger effect = lower value 0.845 | S. cerevisiae deletion strains, locus YLR039C, strain RIC1, stronger effect = lower value 0.438 | S. cerevisiae deletion strains, locus YLR058C, strain SHM2, stronger effect = lower value 0.794 | S. cerevisiae deletion strains, locus YLR102C, strain apc9, stronger effect = lower value 0.891 | S. cerevisiae deletion strains, locus YLR221C, strain rsa3, stronger effect = lower value 0.871 | S. cerevisiae deletion strains, locus YLR258W, strain gsy2, stronger effect = lower value 0.848 | S. cerevisiae deletion strains, locus YLR262C, strain YPT6 (second series), stronger effect = lower value 0.642 | S. cerevisiae deletion strains, locus YLR262C, strain YPT6, stronger effect = lower value 0.476 | S. cerevisiae deletion strains, locus YLR268W, strain sec22, stronger effect = lower value 0.723 | S. cerevisiae deletion strains, locus YLR320W, strain mms22, stronger effect = lower value 0.607 | S. cerevisiae deletion strains, locus YLR330W, strain CHS5, stronger effect = lower value 0.658 | S. cerevisiae deletion strains, locus YLR342W, strain FKS1 (second series), stronger effect = lower value 0.705 | S. cerevisiae deletion strains, locus YLR357W, strain rsc2, stronger effect = lower value 0.761 | S. cerevisiae deletion strains, locus YLR370C, strain arc18, stronger effect = lower value 0.899 | S. cerevisiae deletion strains, locus YLR371W, strain rom2, stronger effect = lower value 0.889 | S. cerevisiae deletion strains, locus YLR418C, strain cdc73, stronger effect = lower value 0.492 | S. cerevisiae deletion strains, locus YML032C, strain rad52, stronger effect = lower value 0.779 | S. cerevisiae deletion strains, locus YML120C, strain ndi1, stronger effect = lower value 0.822 | S. cerevisiae deletion strains, locus YML124C, strain tub3, stronger effect = lower value 0.859 | S. cerevisiae deletion strains, locus YMR058W, strain fet3, stronger effect = lower value 0.89 | S. cerevisiae deletion strains, locus YMR078C, strain ctf18, stronger effect = lower value 0.891 | S. cerevisiae deletion strains, locus YMR125W, strain sto1, stronger effect = lower value 0.81 | S. cerevisiae deletion strains, locus YMR129W, stronger effect = lower value 0.904 | S. cerevisiae deletion strains, locus YMR205C, strain PFK2, stronger effect = lower value 0.659 | S. cerevisiae deletion strains, locus YMR223W, strain ubp8, stronger effect = lower value 0.797 | S. cerevisiae deletion strains, locus YMR263W, strain SAP30, stronger effect = lower value 0.826 | S. cerevisiae deletion strains, locus YNL067W, strain RPL9B, stronger effect = lower value 0.762 | S. cerevisiae deletion strains, locus YNL071W, strain lat1, stronger effect = lower value 0.672 | S. cerevisiae deletion strains, locus YNL153C, strain GIM3, stronger effect = lower value 0.713 | S. cerevisiae deletion strains, locus YNL233W, strain BNI4, stronger effect = lower value 0.567 | S. cerevisiae deletion strains, locus YNL271C, strain bni1, stronger effect = lower value 0.907 | S. cerevisiae deletion strains, locus YNL298W, strain CLA4, stronger effect = lower value 0.829 | S. cerevisiae deletion strains, locus YNL307C, strain MCK1, stronger effect = lower value 0.381 | S. cerevisiae deletion strains, locus YNL322C, strain KRE1 (second series), stronger effect = lower value 0.807 | S. cerevisiae deletion strains, locus YNL322C, strain KRE1, stronger effect = lower value 0.804 | S. cerevisiae deletion strains, locus YNR049C, strain mso1, stronger effect = lower value 0.914 | S. cerevisiae deletion strains, locus YNR052C, strain pop2, stronger effect = lower value 0.909 | S. cerevisiae deletion strains, locus YOL147C, strain pex11, stronger effect = lower value 0.726 | S. cerevisiae deletion strains, locus YOR001W, strain rrp6, stronger effect = lower value 0.889 | S. cerevisiae deletion strains, locus YOR069W, strain VPS5, stronger effect = lower value 0.89 | S. cerevisiae deletion strains, locus YOR070C, strain gyp1, stronger effect = lower value 0.917 | S. cerevisiae deletion strains, locus YOR136W, strain idh2, stronger effect = lower value 0.911 | S. cerevisiae deletion strains, locus YOR144C, strain elg1, stronger effect = lower value 0.855 | S. cerevisiae deletion strains, locus YOR184W, strain ser1, stronger effect = lower value 0.481 | S. cerevisiae deletion strains, locus YOR265W, strain rbl2, stronger effect = lower value 0.921 | S. cerevisiae deletion strains, locus YOR270C, strain vph1, stronger effect = lower value 0.532 | S. cerevisiae deletion strains, locus YOR290C, strain snf2, stronger effect = lower value 0.712 | S. cerevisiae deletion strains, locus YOR316C, strain cot1, stronger effect = lower value 0.864 | S. cerevisiae deletion strains, locus YPL078C, strain atp4, stronger effect = lower value 0.845 | S. cerevisiae deletion strains, locus YPR119W, strain clb2, stronger effect = lower value 0.888 | S. cerevisiae deletion strains, locus YPR163C, strain tif3, stronger effect = lower value 0.796 | S. cerevisiae deletion strains, locus YPR167C, strain met16, stronger effect = lower value 0.799 | S. cerevisiae deletion strains, strain wtn01, stronger effect = lower value 0.843 | S. cerevisiae strains, strain wild type, stronger effect = lower value 0.798
